In the supplement of paper PMC10849652:
The full data set covers some 7,900 targets. This sample favours those with a hit. About 0.6% of all pairs of compound and target were hits.

Tests used:
Experiment in all cases: log2 fold change, soluble protein after heating vs DMSO (PISA); higher = thermal stabilisation; K562 cells, 10 uM, 30 min; active = over 0.2 and 3.5 SD of the protein, either way, in both replicates (recomputed)
[1] = compound: C1=CC=C(C=C1)[C@H](COC2=CC3=C(C=C2)NC(=O)N3)NC(=O)C4=CC=CN(C4=O)CC5=CC(=C(C=C5)F)F
Summary of the method: (§1)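 K562 cells at 2×10^6 cells/mL were given 10 μM compound for 30 min. Aliquots then went through 3 min of heating across 48°C-58°C, were pooled, and were extracted in PBS with 0.5% NP-40 at 4°C, and the supernatant after 21,000xg for 90 min was quantified by TMTpro 16plex LC-MS/MS with channel sums equalised. Thermal stability relative to control samples, from duplicates, is given as log2 fold change.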

[2] = compound: CC1=C(SC2=C1C(=N[C@H](C3=NN=C(N32)C)CC(=O)N)C4=CC=C(C=C4)Cl)C
Summary of the method: as §1

[3] = compound: CC1=C2C(=CC=C1)N=C(N(C2=O)C3=CC=CC=C3C)CN4C=NC5=C(N=CN=C54)N
Summary of the method: as §1

[4] = compound: Cc1sc2c(c1C)C(c1ccc(Cl)cc1)=N[C@@H](CC(=O)OC(C)(C)C)c1nnc(C)n1-2
Summary of the method: as §1

[5] = compound: c1ccc([C@@H]2C[C@H]2NC2CCNCC2)cc1
Summary of the method: as §1

Measured: log2 fold change

SLC25A38 (UniProt Q96DW6)
Sequence of UniProt Q96DW6 (Q96DW6 whole entry, looked up): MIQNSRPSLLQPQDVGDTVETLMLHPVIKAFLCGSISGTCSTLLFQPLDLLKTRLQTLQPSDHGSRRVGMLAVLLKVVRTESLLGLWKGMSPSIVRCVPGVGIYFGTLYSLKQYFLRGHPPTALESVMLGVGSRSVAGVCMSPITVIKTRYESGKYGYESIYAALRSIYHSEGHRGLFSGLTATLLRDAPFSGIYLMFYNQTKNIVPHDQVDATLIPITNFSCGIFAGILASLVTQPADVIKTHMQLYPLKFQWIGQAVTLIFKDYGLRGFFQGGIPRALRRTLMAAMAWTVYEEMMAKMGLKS
inactive: [1] 0.014 | [2] 0.034 | [3] -0.035 | [4] -0.035 | [5] 0.014

TLK1 (UniProt Q9UKI8)
Sequence of UniProt Q9UKI8 (Q9UKI8 whole entry, looked up): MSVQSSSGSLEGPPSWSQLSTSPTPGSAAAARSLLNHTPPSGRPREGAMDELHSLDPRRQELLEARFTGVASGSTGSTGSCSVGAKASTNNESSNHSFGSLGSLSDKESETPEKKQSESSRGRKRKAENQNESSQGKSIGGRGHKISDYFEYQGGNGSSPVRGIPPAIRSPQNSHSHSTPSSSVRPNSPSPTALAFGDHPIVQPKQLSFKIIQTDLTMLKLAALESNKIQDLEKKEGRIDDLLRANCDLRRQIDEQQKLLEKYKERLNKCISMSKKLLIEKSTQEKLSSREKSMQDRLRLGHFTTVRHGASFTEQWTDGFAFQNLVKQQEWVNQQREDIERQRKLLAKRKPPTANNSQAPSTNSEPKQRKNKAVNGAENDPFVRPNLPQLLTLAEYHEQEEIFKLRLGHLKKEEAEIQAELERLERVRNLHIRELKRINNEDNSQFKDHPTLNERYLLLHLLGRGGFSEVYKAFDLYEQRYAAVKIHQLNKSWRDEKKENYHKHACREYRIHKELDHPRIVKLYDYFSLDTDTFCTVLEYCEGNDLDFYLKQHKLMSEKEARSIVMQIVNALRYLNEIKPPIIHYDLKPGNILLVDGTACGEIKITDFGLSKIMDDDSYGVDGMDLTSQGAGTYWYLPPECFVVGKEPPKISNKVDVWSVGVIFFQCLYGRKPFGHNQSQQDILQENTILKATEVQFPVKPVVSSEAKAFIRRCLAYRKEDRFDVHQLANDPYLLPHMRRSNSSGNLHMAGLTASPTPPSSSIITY
inactive: [1] 0.007 | [2] 0.036 | [3] 0.036 | [4] -0.036 | [5] 0.018

STK25 (UniProt O00506)
Sequence of UniProt O00506 (O00506 whole entry, looked up): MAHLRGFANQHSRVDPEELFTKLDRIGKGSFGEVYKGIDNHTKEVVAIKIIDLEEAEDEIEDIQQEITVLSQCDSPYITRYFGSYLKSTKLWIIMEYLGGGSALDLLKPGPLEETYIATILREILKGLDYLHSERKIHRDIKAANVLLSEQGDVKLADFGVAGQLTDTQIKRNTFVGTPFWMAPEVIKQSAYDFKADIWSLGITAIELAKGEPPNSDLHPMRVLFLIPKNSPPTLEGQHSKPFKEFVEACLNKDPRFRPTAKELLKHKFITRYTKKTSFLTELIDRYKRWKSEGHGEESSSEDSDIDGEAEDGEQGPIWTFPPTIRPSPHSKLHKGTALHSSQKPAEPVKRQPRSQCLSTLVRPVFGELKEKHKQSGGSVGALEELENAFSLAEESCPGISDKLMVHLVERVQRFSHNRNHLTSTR
inactive: [1] -0.022 | [2] 0.111 | [3] 0.015 | [4] -0.019 | [5] -0.016

SMARCA5 (UniProt O60264)
Sequence of UniProt O60264 (O60264 whole entry, looked up): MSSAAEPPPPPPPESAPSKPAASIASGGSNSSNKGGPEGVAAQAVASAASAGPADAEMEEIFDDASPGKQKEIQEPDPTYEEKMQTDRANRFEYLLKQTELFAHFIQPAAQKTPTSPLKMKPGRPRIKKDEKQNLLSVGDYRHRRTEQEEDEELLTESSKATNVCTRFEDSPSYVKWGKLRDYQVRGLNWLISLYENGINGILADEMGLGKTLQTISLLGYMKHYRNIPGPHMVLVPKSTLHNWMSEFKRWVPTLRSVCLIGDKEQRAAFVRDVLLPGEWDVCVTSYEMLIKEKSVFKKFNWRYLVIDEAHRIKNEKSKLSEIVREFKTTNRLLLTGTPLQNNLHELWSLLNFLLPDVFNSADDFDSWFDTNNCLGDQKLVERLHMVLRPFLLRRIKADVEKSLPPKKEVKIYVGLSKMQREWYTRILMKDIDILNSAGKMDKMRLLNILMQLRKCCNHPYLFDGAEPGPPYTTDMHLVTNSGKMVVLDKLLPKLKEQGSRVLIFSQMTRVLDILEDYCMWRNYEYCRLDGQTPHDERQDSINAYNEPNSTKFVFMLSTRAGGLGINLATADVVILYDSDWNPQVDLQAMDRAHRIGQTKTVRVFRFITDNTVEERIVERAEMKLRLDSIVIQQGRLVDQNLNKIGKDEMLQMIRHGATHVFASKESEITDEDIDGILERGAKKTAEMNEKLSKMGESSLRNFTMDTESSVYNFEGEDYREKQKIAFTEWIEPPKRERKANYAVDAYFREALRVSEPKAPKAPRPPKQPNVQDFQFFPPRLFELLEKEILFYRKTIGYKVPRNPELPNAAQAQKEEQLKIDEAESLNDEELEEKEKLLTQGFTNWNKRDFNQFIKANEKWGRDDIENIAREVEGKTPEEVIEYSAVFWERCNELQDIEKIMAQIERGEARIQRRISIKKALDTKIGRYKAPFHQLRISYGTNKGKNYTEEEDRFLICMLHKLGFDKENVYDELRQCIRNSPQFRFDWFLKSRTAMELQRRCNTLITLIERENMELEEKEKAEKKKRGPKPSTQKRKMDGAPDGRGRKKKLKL
inactive: [1] -0.168 | [2] 0.063 | [3] 0.105 | [4] -0.026 | [5] -0.006

SPTBN4 (UniProt Q9H254)
inactive: [1] -0.058 | [2] -0.083 | [3] 0.148 | [4] 0.014 | [5] -0.001

SRXN1 (UniProt Q9BYN0)
Sequence of UniProt Q9BYN0 (Q9BYN0 whole entry, looked up): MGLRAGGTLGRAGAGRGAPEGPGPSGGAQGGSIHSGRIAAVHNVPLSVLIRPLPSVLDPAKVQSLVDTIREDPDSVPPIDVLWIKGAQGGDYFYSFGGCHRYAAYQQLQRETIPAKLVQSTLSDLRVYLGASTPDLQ
inactive: [1] -0.02 | [2] 0.086 | [3] 0.117 | [4] -0.05 | [5] 0.086

TBC1D10B (UniProt Q4KMP7)
Sequence of UniProt Q4KMP7 (Q4KMP7 whole entry, looked up): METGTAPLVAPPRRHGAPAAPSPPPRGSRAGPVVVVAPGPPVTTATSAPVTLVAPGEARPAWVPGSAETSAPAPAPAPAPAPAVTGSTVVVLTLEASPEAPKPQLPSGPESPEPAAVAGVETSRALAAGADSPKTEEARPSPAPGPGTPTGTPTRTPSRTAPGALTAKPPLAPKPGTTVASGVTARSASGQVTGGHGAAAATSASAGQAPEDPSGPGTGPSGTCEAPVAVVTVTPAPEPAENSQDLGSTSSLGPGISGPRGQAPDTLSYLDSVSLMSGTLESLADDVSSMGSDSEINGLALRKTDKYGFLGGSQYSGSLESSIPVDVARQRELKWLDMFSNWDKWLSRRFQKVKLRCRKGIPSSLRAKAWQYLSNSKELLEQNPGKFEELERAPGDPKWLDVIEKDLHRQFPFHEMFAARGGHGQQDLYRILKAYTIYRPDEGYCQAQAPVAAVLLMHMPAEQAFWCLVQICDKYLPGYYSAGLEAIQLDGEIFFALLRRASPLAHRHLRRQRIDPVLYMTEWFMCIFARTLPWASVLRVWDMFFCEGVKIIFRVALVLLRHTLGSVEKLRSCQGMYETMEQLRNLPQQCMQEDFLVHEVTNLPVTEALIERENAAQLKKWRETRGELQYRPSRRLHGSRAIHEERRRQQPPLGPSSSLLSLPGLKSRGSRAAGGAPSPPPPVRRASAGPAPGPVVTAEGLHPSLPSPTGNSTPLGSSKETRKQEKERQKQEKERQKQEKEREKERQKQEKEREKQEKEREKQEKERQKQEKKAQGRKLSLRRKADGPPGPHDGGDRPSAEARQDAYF
inactive: [1] -0.021 | [2] 0.062 | [3] 0.014 | [4] -0.026 | [5] 0.006

SRSF10 (UniProt O75494)
Sequence of UniProt O75494 (O75494 whole entry, looked up): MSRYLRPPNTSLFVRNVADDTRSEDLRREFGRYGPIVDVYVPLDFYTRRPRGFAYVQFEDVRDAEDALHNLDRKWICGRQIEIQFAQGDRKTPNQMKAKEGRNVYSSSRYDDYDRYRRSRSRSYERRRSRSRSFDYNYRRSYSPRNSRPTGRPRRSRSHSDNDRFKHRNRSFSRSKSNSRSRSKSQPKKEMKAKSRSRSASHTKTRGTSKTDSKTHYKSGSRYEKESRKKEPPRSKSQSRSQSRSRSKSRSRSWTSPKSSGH
inactive: [1] 0.001 | [2] -0.475 | [3] -0.187 | [4] 0.249 | [5] 0.17

THYN1 (UniProt Q9P016)
Sequence of UniProt Q9P016 (Q9P016 whole entry, looked up): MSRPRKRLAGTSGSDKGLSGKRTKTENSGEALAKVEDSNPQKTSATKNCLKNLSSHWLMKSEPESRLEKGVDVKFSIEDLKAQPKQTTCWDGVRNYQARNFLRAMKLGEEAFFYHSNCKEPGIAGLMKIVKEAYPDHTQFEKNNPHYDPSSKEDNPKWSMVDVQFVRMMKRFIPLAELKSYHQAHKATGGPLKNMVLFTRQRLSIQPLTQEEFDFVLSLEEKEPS
inactive: [1] -0.024 | [2] 0.044 | [3] 0.043 | [4] 0.01 | [5] -0.067
